Screens from PubChem BioAssay.
LMNA splice mod – qHTS Assay for Modulators of Lamin A Splicing; 0.01% of 200,000 active; AID 1487, 2009; HeLa LMNA splicing GFP/RFP minigene ratio, 48 h; Potency, µM (series often up to 46.1 µM), without a hit: at the highest dose ratio change, negative = inhibition, hits mostly inhibitors; active means well fitted inhibition curve with a large enough effect in the signal ratio, with a control signal flat, not every such curve was filed as active; inconclusive means small, poorly fitted or top-dose-only effect, or effect the other way, or a change in a side signal; the % refers to the signal ratio; further: potency means the concentration at half of the fitted maximal effect
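Read-out is the ratio of GFP to DsRed2 object intensity, acquired by 488 nm laser-scanning cytometry on HeLa lamin A-EGFP minigene reporter cells. Compound incubation 48 hrs at 37 °C in Opti-MEM with 2% FBS; DMSO 0.5% final.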
PNC assembly inh – High Content Assay for Compounds that inhibit the Assembly of the Perinucleolar Compartment. PC3M PTB-GFP, PNC prevalence imaging, 16 h; stronger effect = lower value. activity change (PNC), negative = inhibition, % at 10 µM. 3.1% of 140,000 active. AID 2417, 2010;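 active means readout at or below -70, meaning at least 70% loss of cells showing the perinucleolar compartment, a nuclear body marking cancer cells; inconclusive means readout between -30 and a set limit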;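 further: plate controls were DMSO wells for no effect and camptothecin positive control wells for full effect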
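PC3M cells stably expressing PTB-GFP, 750–1000 cells/well, treated 16 h at 37 °C with compound (23 nl of library stock), in duplicate. After paraformaldehyde fixation and Hoechst stain, imaged at 20x; PNC prevalence scored by image analysis.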
ALDH1A1 inh – qHTS Assay for Inhibitors of Aldehyde Dehydrogenase 1 (ALDH1A1). Aldehyde dehydrogenase 1A1 (Homo sapiens), P00352. Purified ALDH1A1, NADH fluorescence, propionaldehyde substrate. Potency, µM (series often up to 75.3 µM), inactives show at the highest dose activity, negative = inhibition, actives largely listed as inhibitors. 7.3% of 220,000 active;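 further: potency means the concentration at half of the fitted maximal effect; plate controls were no enzyme wells and a reference inhibitor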
Target sequence (P00352 whole entry, looked up): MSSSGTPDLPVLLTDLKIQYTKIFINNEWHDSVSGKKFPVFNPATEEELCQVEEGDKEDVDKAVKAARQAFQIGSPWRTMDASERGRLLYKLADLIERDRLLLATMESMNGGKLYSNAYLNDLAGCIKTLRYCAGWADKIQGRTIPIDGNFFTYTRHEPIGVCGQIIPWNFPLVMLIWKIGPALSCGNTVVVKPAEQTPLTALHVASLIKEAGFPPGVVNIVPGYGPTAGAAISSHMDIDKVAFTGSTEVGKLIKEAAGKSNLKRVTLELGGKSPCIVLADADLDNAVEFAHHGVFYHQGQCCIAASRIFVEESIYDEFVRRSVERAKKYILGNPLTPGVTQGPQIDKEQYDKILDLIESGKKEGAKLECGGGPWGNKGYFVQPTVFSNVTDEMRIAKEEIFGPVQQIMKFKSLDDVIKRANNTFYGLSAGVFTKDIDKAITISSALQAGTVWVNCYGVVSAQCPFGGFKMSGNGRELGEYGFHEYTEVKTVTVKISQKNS
HPGD block – qHTS Assay for Inhibitors of HPGD (15-Hydroxyprostaglandin Dehydrogenase) | Potency, µM, for inactives: at the highest dose activity change, negative = inhibition, most hits filed as inhibitors | 15-hydroxyprostaglandin dehydrogenase [NAD(+)] (Homo sapiens), P15428 | 4.3% of 150,000 active | AID 894, 2007 | purified HPGD, NADH fluorescence kinetic, PGE2 substrate; further: potency means the concentration at half of the fitted maximal effect
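NADH formation kinetics: reaction with 30 uM PGE2 and 1 mM NAD+ (final), 20 nM enzyme, Tris-HCl pH 8 with Tween 20, after 15 min compound preincubation at room temperature. Fluorescence change, last versus first of five reads.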
ALOX12 inhib – qHTS Assay for Inhibitors of 12-hLO (12-human lipoxygenase). Polyunsaturated fatty acid lipoxygenase ALOX12 (Homo sapiens), P18054. purified 12-hLO, xylenol orange hydroperoxide absorbance. Potency, µM (series often up to 57.1 µM), without a hit: top-dose activity change, negative = inhibition, most hits filed as inhibitors. 0.12% of 150,000 active; active means well fitted inhibition curve with a large enough effect; inconclusive means small, poorly fitted or top-dose-only effect; further: potency means the concentration at half of the fitted maximal effect; nearly all actives have a fitted effect of over 55% in size
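Xylenol orange chromogenic assay: hydroperoxide from 12hLO oxidises Fe(II), giving red-shifted Fe(III)-XO absorbance. Conditions: 150 nM enzyme, 40 uM arachidonic acid, 25 mM Hepes pH 7.0, 0.01% Triton X-100, 30 min, room temperature.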
The depositor's hits bear a star; ? = inconclusive; . = no result given; [ ] = another dose, or the depositor's remark. Only some compounds are listed: those with a hit (about 10% of all), similar ones and a draw of the others. Unless noted, the call rests on the fitted dose curve; in most records, active means well fitted inhibition curve with a large enough effect (not every such curve was filed as active); inconclusive means small, poorly fitted or top-dose-only effect, or another doubt; inactive means no such curve, though single readings can be large or run the other way. Unless noted, on the % scale 0 is the no-effect control and ±100 the full control effect.

SMILES	LMNA splice mod	PNC assembly inh	ALDH1A1 inh	HPGD block	ALOX12 inhib
CCNc1sc(C(=O)c2cccs2)c(N)c1C#N	-13%	20	8.9µM*	-20%	-29%
c1ccc(Cc2nnc3sc(-c4ccccn4)nn23)cc1	-4%	?	14µM*	?	2%
CCCC(OC(=O)CN1C(=O)COc2ccccc21)C(=O)NC1CCCC1 (configuration not stated)	-14%	194	7%	28µM*	1%
CCC(C)CCCCC(=O)NC(CCN)C(=O)NC(C(=O)NC(CCN)C(=O)NC1CCNC(=O)C(C(C)O)NC(=O)C(CCN)NC(=O)C(CCN)NC(=O)C(CC(C)C)NC(=O)C(Cc2ccccc2)NC(=O)C(CCN)NC1=O)C(C)O (configuration not stated)	?	.	10%	-2%	?
O=C(NCc1ccccc1Br)C1CCCN(C(=O)N2CCOc3ccccc32)C1 (configuration not stated)	10%[46 µM]	.	.	.	.
CC=CC1=C(C(=O)O)N2C(=O)[C@H](NC(=O)[C@H](N)c3ccc(O)cc3)[C@@H]2SC1	.	.	?	-20%	-2%[0.00818 µM]
Cc1occc1C(=O)N/N=C/c1ccccn1	?	.	28µM*	.	.
COc1ccc(CCNC(=O)c2cnn(-c3ccc(C)c(C)c3)c2NC(=O)c2ccco2)cc1OC	6%	-11	-10%	-3%	0%
N#Cc1c(/N=C/C=C/c2ccccc2)sc2c1CCCC2	6%	21	7.9µM*	22µM*	-10%
S=C(NCCOCCOCCNC(=S)Nc1ccccc1)Nc1ccccc1	?	.	13µM*	.	.
CC(=O)[C@@H](C)CCO[C@@]1(C)OCC[C@@H]1C	.	.	9%[13.5 µM]	-1%	-1%[11.4 µM]
Cc1ccc(N2C(=O)NC(NC(=O)C3CC3)(C(F)(F)F)C2=O)cc1 (configuration not stated)	3%	-100*	9%	-13%	3%
CC(C)(C)C1CCC2(CC1)C(C#N)=C(SCC(=O)Nc1ccccc1)NC(=O)C2C#N (configuration not stated)	?	24	8.9µM*	?	-26%
O=C(NCC1COc2ccccc2O1)c1ccccc1 (configuration not stated)	8%	-21	8%	?	1%
Cc1ccc(CNC(=O)c2ccc(CSCc3ccccc3C)o2)cc1	-28%[46 µM]	.	.	.	.
COc1cccc(NC(=O)Cn2cc(S(=O)(=O)N3CCCC3)c(S(=O)(=O)N3CCCC3)c2)c1	7%[46 µM]	.	.	.	.
CN(CC(=O)Nc1ccc(F)c(F)c1F)c1cnccn1	?	-100*	-7%	-6%	-3%
CCCC(=O)Nc1ccc(C(=O)N2CCCC2)cc1	21%	?	6%	14µM*	0%
CCOC(=O)c1c(NC(=O)COC)sc(C(C)=O)c1C	-5%	-6	-3%	?	0%
CCC(Sc1nc2cc3c(cc2c(=O)n1Cc1ccco1)OCO3)C(=O)NCCOC (configuration not stated)	9%	-24	2.2µM*	-5%	-8%
O=C1c2ccccc2C(Cc2ccnc(F)c2)(Cc2ccnc(F)c2)c2ccccc21	.	.	5%	3%	-3%
COc1cccc(/C=C2\SC(=O)N(CCC(=O)NNC(=O)c3cccc(Cl)c3)C2=O)c1	-11%	-86*	6%	-12%	2%
COc1ccc(CN2CCN(CC(O)Cn3c4ccccc4c4ccccc43)CC2)cc1 (configuration not stated)	?	-102*	4%	-8%	-5%
CCOC(=O)c1ccccc1NC(=S)N1CC(C)CC(C)C1 (configuration not stated)	-4%	?	25µM*	-5%	-4%
CCNC(=O)[C@H]1O[C@@H](n2cnc3c(N)nc(NCCc4ccc(CCC(=O)O)cc4)nc32)[C@H](O)[C@H]1O	?	.	-10%	-22%	.
SMILES	LMNA splice mod	PNC assembly inh	ALDH1A1 inh	HPGD block	ALOX12 inhib
CCOc1cc(CN2CCCCC2)ccc1OC	2%	-28	0%	0%	2%
CSc1nc(N)nc(SCC(=O)Nc2cccc(F)c2)c1C#N	?	-26	9%	20µM*	-3%
CCOC(=O)C1=C(N)OC2=C(C(=O)CC(C)(C)C2)C1c1ccc(C)s1 (configuration not stated)	-3%[9.22 µM]	.	13µM*	.	.
Cc1cc(/C=C/c2ccc3cc(N(C)C)ccc3[n+]2C)c(C)n1-c1ccccc1	.	.	-9%	-13%	-6%
Cc1nonc1CN(C)C(=O)CC1C(=O)NCCN1Cc1c(F)cccc1Cl (configuration not stated)	-6%[46 µM]	.	-6%	.	.
[O-]/[N+](=C\c1ccncc1)c1ccccc1	-10%	-28	15µM*	-12%	-5%
O=C(COc1ccc(/C=C\[N+](=O)[O-])cc1)N1CCOCC1	.	.	14µM*	.	.
CCOC(=O)N=Nc1c(O)n(CC(=O)OC)c2ccccc12	.	.	7.1µM*	.	.
O=C(NCc1ccco1)Nc1cccs1	4%	?	28µM*	-9%	-16%
CCOc1cccc(/C(O)=C2/C(=O)C(=O)N(CCN3CCOCC3)C2c2cccnc2)c1 (configuration not stated)	1%	?	?	-7%	3%
CCOC(=O)C1=C(c2ccccc2)NC(SCC(=O)Nc2ccccc2C)=C(C#N)C1c1ccco1 (configuration not stated)	?	?	14µM*	?	-8%
O=C(O)c1ccccc1C(=O)Nc1cc2c(cc1Br)-c1ccccc1C2=O	.	.	5%[13.5 µM]	-13%	-1%[11.4 µM]
COc1ccccc1CC(=O)NCc1ccc2c(c1)OCO2	8%	-23	?	14µM*	-5%
CC(NC(=O)C(=O)Nc1c2c(nn1-c1ccccc1)CSC2)c1ccccc1 (configuration not stated)	-5%[46 µM]	.	.	.	.
O=C1CC(c2ccccc2)CC(=O)C1Sc1ccc(Cl)cc1 (configuration not stated)	5%	-1	?	?	-3%
COc1ccc(C(=O)N2CCN(c3ncnc4c(-c5ccccc5)nsc34)CC2)cc1	-11%	-27	2.8µM*	?	3%
Cc1cc(C)nc(NS(=O)(=O)c2ccc(NC(=O)c3ccc(S(=O)(=O)N4CCOCC4)cc3)cc2)n1	4%	-21	3%	-7%	4%
COC(=O)C/C=C\[C@@H](C)[C@@H](/C=N\OC[C@@H](O)[C@H]1O[C@H]2OC(C)(C)O[C@H]2[C@@H]1O)OC	.	.	-4%[13.5 µM]	.	.
COc1ccc(C(=O)Nc2cccc(-c3cc4ccccc4oc3=O)c2)cc1[N+](=O)[O-]	-3%	43	?	?	1%
COc1ccc(CCN2C(=O)c3cccc4cccc(c34)C2=O)cc1OC	-2%	27	10%	-7%	-2%
CCc1ccc(NC(=O)N2CCN(Cc3nc4ccc(C)cc4o3)CC2)cc1	-24%[46 µM]	.	.	.	.
